Holding throughout (experiment): DAPPL (digital affinity profiling via proximity ligation, sequencing); 10 mM Tris-HCl pH 7.5, 50 mM NaCl, 1 mM DTT, 4% glycerol, room temperature, 30 min; GST-TFs on glutathione beads, 16-mer random dsDNA library, 0.1% formaldehyde crosslink after washing; high values mean tight binding
Conditions in all cases: protein: recombinant; tags: N-terminal GST; dsDNA, one strand shown

One test deals with T1, FLI1 (Homo sapiens, UniProt Q01543 1-452).
T1 sequence: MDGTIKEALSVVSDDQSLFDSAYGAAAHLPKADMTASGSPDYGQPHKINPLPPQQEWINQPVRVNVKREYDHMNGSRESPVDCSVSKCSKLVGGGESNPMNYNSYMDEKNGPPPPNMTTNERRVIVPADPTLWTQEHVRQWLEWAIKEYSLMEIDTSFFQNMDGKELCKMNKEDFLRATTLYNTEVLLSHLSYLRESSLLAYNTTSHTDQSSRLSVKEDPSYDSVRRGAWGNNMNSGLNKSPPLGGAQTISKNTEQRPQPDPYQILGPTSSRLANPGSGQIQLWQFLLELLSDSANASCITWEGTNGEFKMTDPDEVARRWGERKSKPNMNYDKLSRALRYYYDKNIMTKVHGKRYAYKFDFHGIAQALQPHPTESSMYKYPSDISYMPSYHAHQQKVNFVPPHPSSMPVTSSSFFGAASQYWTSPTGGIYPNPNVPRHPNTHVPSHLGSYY
The method in brief: (§1)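 Beads coated with glutathione captured GST-fused human transcription factors that had been expressed in yeast, and the factors were then given DNA barcodes and pooled with a tag-only sample. The pools were incubated with 200 nmole of a random double-stranded 16-mer DNA library in Tris/NaCl/DTT/glycerol buffer for 30 min at room temperature, washed, crosslinked with 0.1% formaldehyde and proximity-ligated with BsaI/T4 ligase at 37 °C for 1 h. PCR amplification and Illumina NextSeq500 sequencing came last. Binding signal is each hexamer's read frequency for a factor divided by its frequency for the tag-only sample.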

The next test deals with T2, ELK1 (Homo sapiens, UniProt P19419 1-428).
T2 sequence: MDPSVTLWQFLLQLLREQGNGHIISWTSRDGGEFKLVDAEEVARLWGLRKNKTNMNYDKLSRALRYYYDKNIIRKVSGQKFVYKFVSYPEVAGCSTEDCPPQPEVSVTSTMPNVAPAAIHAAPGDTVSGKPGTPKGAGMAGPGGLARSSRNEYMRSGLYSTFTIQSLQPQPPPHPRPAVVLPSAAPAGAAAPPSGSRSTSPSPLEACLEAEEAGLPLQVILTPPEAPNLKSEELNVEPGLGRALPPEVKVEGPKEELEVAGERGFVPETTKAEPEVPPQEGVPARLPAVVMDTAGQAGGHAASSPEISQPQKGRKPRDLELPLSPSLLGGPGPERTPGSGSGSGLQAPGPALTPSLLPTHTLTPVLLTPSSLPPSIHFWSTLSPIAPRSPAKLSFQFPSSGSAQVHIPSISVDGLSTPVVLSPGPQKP
Put shortly: as §1

The next test has as its target T3, GABPA (Homo sapiens, UniProt Q06546 1-454).
T3 sequence: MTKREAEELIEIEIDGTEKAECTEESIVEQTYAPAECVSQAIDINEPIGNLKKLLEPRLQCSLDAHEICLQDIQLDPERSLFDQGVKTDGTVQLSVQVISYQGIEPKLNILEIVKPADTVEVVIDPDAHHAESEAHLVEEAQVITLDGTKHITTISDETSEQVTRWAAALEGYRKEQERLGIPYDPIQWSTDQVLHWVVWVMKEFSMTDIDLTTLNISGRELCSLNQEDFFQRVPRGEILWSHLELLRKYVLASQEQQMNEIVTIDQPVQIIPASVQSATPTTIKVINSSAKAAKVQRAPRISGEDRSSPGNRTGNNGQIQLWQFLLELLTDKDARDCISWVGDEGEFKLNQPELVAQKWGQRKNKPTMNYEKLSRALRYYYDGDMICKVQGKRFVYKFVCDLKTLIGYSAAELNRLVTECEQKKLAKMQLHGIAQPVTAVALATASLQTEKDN
Put shortly: as §1

The target in another test is T4, ERG (Homo sapiens, UniProt P11308 1-479).
T4 sequence: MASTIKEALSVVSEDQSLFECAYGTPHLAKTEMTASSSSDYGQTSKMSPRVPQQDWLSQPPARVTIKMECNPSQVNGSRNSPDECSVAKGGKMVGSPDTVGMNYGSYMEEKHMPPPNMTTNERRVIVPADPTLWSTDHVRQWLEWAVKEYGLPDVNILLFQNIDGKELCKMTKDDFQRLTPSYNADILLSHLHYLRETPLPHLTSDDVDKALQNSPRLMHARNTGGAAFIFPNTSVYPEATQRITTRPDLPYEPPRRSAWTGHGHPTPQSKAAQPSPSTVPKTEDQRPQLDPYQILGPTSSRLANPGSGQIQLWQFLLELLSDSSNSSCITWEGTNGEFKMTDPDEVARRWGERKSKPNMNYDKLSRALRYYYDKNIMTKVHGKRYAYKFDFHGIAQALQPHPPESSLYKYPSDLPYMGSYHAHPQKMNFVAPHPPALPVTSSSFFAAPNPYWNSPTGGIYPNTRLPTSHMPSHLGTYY
The method in brief:
as §1

A further test addresses ELF1 (Homo sapiens, UniProt P32519 1-619). Put shortly:
as §1

The target of a further test is T5, EHF (Homo sapiens, UniProt Q9NZC4 1-300).
T5 sequence: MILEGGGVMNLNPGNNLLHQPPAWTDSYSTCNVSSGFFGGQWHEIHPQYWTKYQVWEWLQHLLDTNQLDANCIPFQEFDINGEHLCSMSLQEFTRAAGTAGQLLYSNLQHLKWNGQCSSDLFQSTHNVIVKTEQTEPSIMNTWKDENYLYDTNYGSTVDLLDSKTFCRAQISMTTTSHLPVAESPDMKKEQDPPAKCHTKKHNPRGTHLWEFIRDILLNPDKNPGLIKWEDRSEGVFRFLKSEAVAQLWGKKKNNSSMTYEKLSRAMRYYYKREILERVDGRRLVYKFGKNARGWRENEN
Put shortly: as §1

A further test concerns the target SPI1 (Homo sapiens, UniProt P17947 1-270). The method in brief:
as §1

Another test concerns the target SPIB (Homo sapiens, UniProt Q01892 1-262). Put shortly:
as §1

The target of a further test is T6, ELK3 (Homo sapiens, UniProt P41970 1-407).
T6 sequence: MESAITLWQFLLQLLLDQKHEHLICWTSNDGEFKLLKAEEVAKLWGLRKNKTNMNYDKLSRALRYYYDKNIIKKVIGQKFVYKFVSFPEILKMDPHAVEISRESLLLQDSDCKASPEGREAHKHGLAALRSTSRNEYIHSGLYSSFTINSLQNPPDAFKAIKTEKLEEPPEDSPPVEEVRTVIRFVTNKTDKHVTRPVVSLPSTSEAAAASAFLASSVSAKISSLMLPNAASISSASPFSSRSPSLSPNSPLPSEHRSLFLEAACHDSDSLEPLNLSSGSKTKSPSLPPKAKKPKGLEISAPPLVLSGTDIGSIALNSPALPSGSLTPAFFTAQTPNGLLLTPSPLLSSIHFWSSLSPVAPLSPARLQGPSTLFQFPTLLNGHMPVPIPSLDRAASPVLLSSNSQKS
Put shortly: as §1

Another test concerns the target T7, FEV (Homo sapiens, UniProt Q99581 1-238).
T7 sequence: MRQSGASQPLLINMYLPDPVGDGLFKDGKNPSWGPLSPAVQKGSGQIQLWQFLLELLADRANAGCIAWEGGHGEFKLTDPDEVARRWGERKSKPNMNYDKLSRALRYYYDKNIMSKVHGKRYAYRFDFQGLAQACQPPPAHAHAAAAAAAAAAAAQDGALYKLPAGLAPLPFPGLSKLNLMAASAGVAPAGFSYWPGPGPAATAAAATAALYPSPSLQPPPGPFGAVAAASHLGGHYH
Put shortly: as §1

Sequence of ELF1 (P32519 whole entry): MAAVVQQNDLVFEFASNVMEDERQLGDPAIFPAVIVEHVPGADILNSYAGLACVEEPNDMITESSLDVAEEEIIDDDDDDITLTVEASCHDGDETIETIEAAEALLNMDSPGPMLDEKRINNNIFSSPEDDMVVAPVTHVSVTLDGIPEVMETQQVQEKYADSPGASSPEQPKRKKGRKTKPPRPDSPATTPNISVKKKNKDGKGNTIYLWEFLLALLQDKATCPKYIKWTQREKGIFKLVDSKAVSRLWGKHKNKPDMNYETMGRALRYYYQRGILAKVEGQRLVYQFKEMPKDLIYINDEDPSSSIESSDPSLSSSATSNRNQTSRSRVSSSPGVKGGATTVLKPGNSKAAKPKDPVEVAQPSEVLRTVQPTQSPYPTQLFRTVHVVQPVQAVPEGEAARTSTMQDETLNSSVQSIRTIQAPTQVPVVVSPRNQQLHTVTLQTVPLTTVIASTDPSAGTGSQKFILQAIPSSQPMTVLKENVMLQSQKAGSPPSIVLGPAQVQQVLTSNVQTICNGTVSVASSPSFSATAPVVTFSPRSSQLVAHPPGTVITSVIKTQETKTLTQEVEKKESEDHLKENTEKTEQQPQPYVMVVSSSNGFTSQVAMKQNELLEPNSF
Sequence of SPIB (Q01892 whole entry): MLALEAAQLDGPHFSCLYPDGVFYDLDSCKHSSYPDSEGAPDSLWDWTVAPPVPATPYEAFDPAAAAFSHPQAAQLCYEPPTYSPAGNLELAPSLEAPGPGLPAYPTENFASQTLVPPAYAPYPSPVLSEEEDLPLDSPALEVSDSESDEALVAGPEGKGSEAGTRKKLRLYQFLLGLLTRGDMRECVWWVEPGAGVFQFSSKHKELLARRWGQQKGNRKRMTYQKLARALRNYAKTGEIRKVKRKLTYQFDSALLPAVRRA

Regarding GGAAGA, the binding signal is 1.06 fold enrichment (6-mer frequency, TF over GST control) with FLI1; 1.16 fold enrichment (6-mer frequency, TF over GST control) with ELK1; 1.11 fold enrichment (6-mer frequency, TF over GST control) with GABPA; 1.2 fold enrichment (6-mer frequency, TF over GST control) with ERG; 1.02 fold enrichment (6-mer frequency, TF over GST control) with ELF1; 1.3 fold enrichment (6-mer frequency, TF over GST control) in the test with EHF. Further, the binding signal is 1.17 fold enrichment (6-mer frequency, TF over GST control) with SPI1; 1.19 fold enrichment (6-mer frequency, TF over GST control) with SPIB; 1.19 fold enrichment (6-mer frequency, TF over GST control) in the test with ELK3; 1.05 fold enrichment (6-mer frequency, TF over GST control) with FEV.

(Values after publication PMC7862700, “An all-to-all approach to the identification of sequence-specific readers for epigenetic DNA modifications on cytosine”.)
